High-throughput results: PubChem, National Center for Advancing Translational Sciences (NCATS)
nsP2pro inh – Primary qHTS for inhibitors of NSP2Pro chikungunya virus (CHIKV); Polyprotein P1234 (Chikungunya virus (strain S27-African prototype)), Q8JUX6; FRET peptide cleavage, nsP2pro, fluorescence 1 h; Potency, µM (series often up to 24.9 µM), for inactives: at the top dose activity change, negative = inhibition, most hits filed as inhibitors; 1.1% of 31,000 active; also: nearly all actives have a fitted effect of over 60% in size
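Enzyme 150 nM, substrate 2.5 uM (both final); Tris-HCl 10 mM pH 8.0 + 0.01% Tween 20; cpd up to 25 uM, 7 pts; 15 min preinc., 1 h RT; fluorescence ex 525/em 598.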
nsP2 cell sec – Secondary cell base assay for inhibitors of NSP2Pro Chikungunya virus (CHIKV); shares compounds with nsP2pro inh; cell-based CHIKV nsP2 protease reporter assay; Potency, µM (highest dose often 51.1 µM), for the others: at the top dose activity change, negative = inhibition, actives largely listed as inhibitors; 10% of 450 active; AID 1964100, 2024; also: nearly all actives have a fitted effect of over 70% in size
Target sequence (Q8JUX6 220-798 limits assumed): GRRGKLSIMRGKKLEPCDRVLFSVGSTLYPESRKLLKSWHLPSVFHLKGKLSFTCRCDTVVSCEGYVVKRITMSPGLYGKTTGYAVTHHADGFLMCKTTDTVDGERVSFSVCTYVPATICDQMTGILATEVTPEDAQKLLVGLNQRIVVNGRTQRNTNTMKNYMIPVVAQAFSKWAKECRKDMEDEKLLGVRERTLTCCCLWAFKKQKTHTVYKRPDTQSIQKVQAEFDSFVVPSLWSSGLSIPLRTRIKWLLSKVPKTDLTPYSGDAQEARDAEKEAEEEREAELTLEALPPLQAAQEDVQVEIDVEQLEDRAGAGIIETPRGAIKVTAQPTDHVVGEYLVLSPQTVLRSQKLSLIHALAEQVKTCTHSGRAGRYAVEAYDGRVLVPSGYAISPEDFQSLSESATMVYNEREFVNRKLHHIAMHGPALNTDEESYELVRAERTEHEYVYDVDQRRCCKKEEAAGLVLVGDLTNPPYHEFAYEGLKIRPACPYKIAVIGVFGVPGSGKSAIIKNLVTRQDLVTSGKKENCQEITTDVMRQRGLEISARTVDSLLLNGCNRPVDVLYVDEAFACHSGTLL
CHIKV NSP2 FL – Selectivity profile for inhibitors of NSP2Pro chikungunya virus (CHIKV): Full length NSP2 enzyme counterscreen (CHIKV-NSP2) | Full-length CHIKV NSP2 protease enzymatic counterscreen | shares compounds with nsP2pro inh | 39% of 410 active | AID 1964101, 2024 | Potency, µM (highest dose often 50.7 µM), inactives show at the highest dose activity change, negative = inhibition, usual class: inhibitors; also: nearly all actives have a fitted effect of over 65% in size
Furin counter – Selectivity profile for inhibitors of NSP2Pro chikungunya virus (CHIKV): Human furin counterscreen; shares compounds with nsP2pro inh; Recombinant human furin enzymatic counterscreen, fluorogenic substrate; Potency, µM (titrated, usually from 50.6 µM), inactives show top-dose activity change, negative = inhibition, hits mostly inhibitors; 6% of 410 active
nsP2 NS23 pep – Selectivity profile for inhibitors of NSP2Pro chikungunya virus (CHIKV): Endogenous NS2/3 peptide Counterscreen; shares compounds with nsP2pro inh; Purified CHIKV nsP2 protease, endogenous NS2/3 peptide cleavage; Potency, µM (titrated, usually from 51 µM), for the others: top-dose activity change, negative = inhibition, most hits filed as inhibitors; 34% of 410 active; AID 1964103, 2024; also: nearly all actives have a fitted effect of over 55% in size
Papain counter – Selectivity profile for inhibitors of NSP2Pro chikungunya virus (CHIKV): Papain Counterscreen; shares compounds with nsP2pro inh; purified papain protease activity, enzymatic inhibition; Potency, µM (highest dose often 51 µM), without a hit: at the highest dose activity change, negative = inhibition, actives largely listed as inhibitors; 5% of 410 active; AID 1964104, 2024
nsP2pro conf qHTS – Confirmatory qHTS for inhibitors of NSP2Pro chikungunya virus (CHIKV); shares compounds with nsP2pro inh; CHIKV nsP2 protease enzymatic activity, qHTS; Potency, µM (titrated, usually from 25.5 µM), inactives show top-dose activity change, negative = inhibition, usual class: inhibitors; 43% of 410 active; also: nearly all actives have a fitted effect of over 75% in size
HCV NS3 counter – Selectivity profile for inhibitors of NSP2Pro chikungunya virus (CHIKV): NS34A-HCV Counterscreen; shares compounds with nsP2pro inh; HCV NS3/4A protease biochemical counterscreen; Potency, µM (titrated, usually from 50.9 µM), usual class: inhibitors; 20% of 410 active; AID 1964106, 2024; also: nearly all actives have a fitted effect of over 55% in size
* hit, by the source's call; i = inactive; u = inconclusive; ! = not confirmed by another sample; [ ] = dose if it differs, or a comment. The full list was thinned out, with hits kept by preference. Calls follow the shape of the full dose curve. % is scaled to controls: 0 for no effect and ±100 for the full control effect; potency is read from the fitted curve at half-maximal effect.

SMILES | nsP2pro inh | others
COC(=O)c1ccc2c(c1)/C(=C/c1cc(Br)c(O)c(Br)c1)C(=O)N2 | i
CCC(C)C(N)C1=NC(C(=O)N[C@@H](CC(C)C)C(=O)N[C@H](CCC(=O)O)C(=O)N[C@H](C(=O)N[C@H]2CCCCNC(=O)[C@H](CC(N)=O)NC(=O)[C@@H](CC(=O)O)NC(=O)[C@H](Cc3cnc[nH]3)NC(=O)[C@@H](Cc3ccccc3)NC(=O)[C@H]([C@@H](C)CC)NC(=O)[C@@H](CCCN)NC2=O)[C@@H](C)CC)CS1 (stereo partly specified) | 0.216µM*! | nsP2 cell sec=11.7%[17.6 µM];CHIKV NSP2 FL=0.142µM*;Furin counter=7.98µM*;nsP2 NS23 pep=1.13µM*;Papain counter=3.18µM*;nsP2pro conf qHTS=0.219µM*;HCV NS3 counter=7.98µM*
COC(=O)C1C(c2ccc(O)cc2)C(C(=O)O)C1c1ccc(O)cc1 (stereo unspecified) | -2.6%
O=C(CN1C(=O)N/C(=C\c2cccn2-c2cccc(C(=O)O)c2)C1=O)Nc1ccc(Cl)cc1 | i
Cc1ccccc1-c1nccc2c(=O)cc(C3=CCOCC3)oc12 | -18.0%[39.2 µM]
C[C@@H]1O[C@@H](O[C@H]2[C@H](OC(=O)[C@]34CCC(C)(C)C[C@H]3C3=CCC5[C@@]6(C)C[C@H](O)[C@H](O[C@@H]7O[C@H](CO)[C@@H](O[C@H]8OC[C@](O)(CO)[C@H]8O)[C@H](O)[C@H]7O)[C@@](C)(CO)C6[C@H](O)C[C@@]5(C)[C@]3(C)C[C@H]4O)OC[C@H](O)[C@@H]2O)[C@H](O)[C@H](O)[C@H]1O[C@@H]1OC[C@@H](O)[C@H](O[C@@H]2OC[C@](O)(CO)[C@H]2O)[C@H]1O (stereo partly specified) | -3.5%[5.1 µM]
O=C(CCN1CCN(C(=O)OCc2cc(Cl)cc(Cl)c2)CC1)c1ccc2[nH]c(=O)oc2c1 | 0.988µM*! | nsP2 cell sec=-2.4%;CHIKV NSP2 FL=16.3µM*;Furin counter=-3.3%;nsP2 NS23 pep=u;Papain counter=-20.9%;nsP2pro conf qHTS=6.34µM*;HCV NS3 counter=i
Clc1ccc(N2C[C@H]3CC[C@@H](C2)N3)nn1 | 4.95µM* | nsP2 cell sec=1.2%;CHIKV NSP2 FL=4.11µM*;Furin counter=u;nsP2 NS23 pep=14.6µM*;Papain counter=u;nsP2pro conf qHTS=3.57µM*;HCV NS3 counter=i
Cc1ccc(-c2cc(C(=O)Nc3ccccn3)c3ccccc3n2)cc1C | -7.2%
C=C1C(=O)O[C@@H]2[C@H]3O[C@]3(C)CC/C=C(\C)CC[C@@H]12 | -4.8%
Cc1cc(C)nc(NC(=S)N2CCN(c3cccc(C(F)(F)F)n3)CC2)c1 | -34.8%
FC(F)(F)c1ccccc1-c1nc(NCC#Cc2cccnc2)c2ccccc2n1 | -2.1%
Cc1cc(C)nc(NC(=S)N2CCN(c3nnc(C(F)(F)F)s3)CC2)c1 | -1.8%
Cc1nn(C(=O)CCC(=O)N2CCC(Cc3nncn3CC3CC3)CC2)c2ccccc12 | -2.5%
CCCC1=Nc2cc(C(=O)NCCCN3CCCCC3CC)ccc2Sc2ccc(C)cc21 (stereo unspecified) | i
CC(C)COC(=O)c1ccc(N)cc1 | -2.4%
O=C(O)C(c1ccc2c(c1)OCCO2)N1CCCN(c2ncccn2)CC1 (stereo unspecified) | -3.9%
Cc1cccc(S(=O)(=O)Nc2cccn3nc(C4CCC4)nc23)c1 | 16.7%
Cc1csc(NC(=O)c2ccc(COc3cccc(Cl)c3)o2)n1 | -0.2%
O=S(=O)(c1ccccc1)n1nc(-c2ccccc2)nc1NCc1ccc(Cl)cc1 | -10.3%
O=C(Nc1ccc([S+](=O)([O-])Nc2nccs2)cc1)c1ncn[nH]1 | i
C=C1C[C@@]2(O)O[C@@]3(C[C@H]2C(C)C)[C@@H](C)CC[C@@H]13 | -26.2%
Cc1ccc(S(=O)(=O)Nc2cnccc2C(=O)Nc2nc(-c3ccc(Cl)cc3)cs2)cc1 | i
Cc1ccc(S(=O)(=O)NCCC(=O)Nc2nc(-c3ccccc3)cs2)cc1 | 4.2%
CC(=O)N1CCN(Cc2ccccc2-c2cccnc2)CC1 | -7.4%[39.2 µM]
SMILES | nsP2pro inh | others
CC(=O)O[C@@H](CO[C@@H]1O[C@H](CO)[C@H](O)[C@H](O)[C@H]1O)[C@]1(C)C=C2CC[C@@H]3C(C)(C)[C@@H](O)CC[C@@]3(C)[C@@H]2CC1 | -15.7%[10 µM]
OC1CC(c2cccc(F)c2)N(Cc2ccc(-c3ccn[nH]3)o2)C1 (stereo unspecified) | u | nsP2 cell sec=-1.8%;CHIKV NSP2 FL=-39.9%;Furin counter=-6.2%;nsP2 NS23 pep=u;Papain counter=-6.8%;nsP2pro conf qHTS=u;HCV NS3 counter=i
Cc1cnc(CCN)n1Cc1ccccc1 | i
Cn1nnnc1Sc1ncnc2scc(-c3cccc(N)c3)c12 | 1.78µM* | nsP2 cell sec=20.6µM*;CHIKV NSP2 FL=-9.8%;Furin counter=-4.1%;nsP2 NS23 pep=-14.3%;Papain counter=-6.4%;nsP2pro conf qHTS=17.5%;HCV NS3 counter=i
Cc1ccc(-n2c(C)cc(-c3nnc4n3CCCCC4)c2C)cc1 | u | nsP2 cell sec=20.6µM*;CHIKV NSP2 FL=u;Furin counter=-3.2%;nsP2 NS23 pep=u;Papain counter=-6.1%;nsP2pro conf qHTS=u;HCV NS3 counter=u
CC1=C(c2ccc(C)c(C)c2)S(=O)(=O)N=C1N1CCC(C(=O)NCc2ccc(Cl)cc2)CC1 | -4.1%
Cn1cnc(CCNc2ncnc3ccc(-c4ccc5c(c4)OCO5)cc23)c1 | i
CC(C)=CCC1=C(O)c2ccccc2C(=O)C1=O | u | nsP2 cell sec=u;CHIKV NSP2 FL=u;Furin counter=-10.9%[100 µM];nsP2 NS23 pep=u;Papain counter=-27.2%[100 µM];nsP2pro conf qHTS=-30.8%[50 µM];HCV NS3 counter=i
Fc1cc(Cl)cc(-c2ccc(CNc3nc(-c4ccccc4C(F)(F)F)nc4ccccc34)cc2)c1 | -10.7%
CCN(CCn1cccn1)Cc1ccccc1OCC(O)CN1CCCCC1 (stereo unspecified) | -3.8%
Nc1ncnc2c1ncn2[C@@H]1O[C@H](CN[S+](=O)([O-])NC(=O)c2cccc(-c3noc(-c4ccccc4F)n3)c2)[C@@H](O)[C@H]1O | i
C/C=C/C=C/C=C/C(=O)OC1C=C(C=O)C(O)(C(=O)O)C2(C)CCCC(C)(C)C12 (stereo unspecified) | 71.3%[10 µM]
CCOc1cc(CNc2ccc(O)cc2)ccc1OCc1ccc(Cl)cc1 | 10µM* | nsP2 cell sec=13µM*;CHIKV NSP2 FL=18.3µM*;Furin counter=-21.7%;nsP2 NS23 pep=u;Papain counter=-24.2%;nsP2pro conf qHTS=-2.1%;HCV NS3 counter=u
O=C([C@H](Cc1ccc(O[S+](=O)([O-])c2cccnc2)cc1)N[S+](=O)([O-])c1ccccn1)N1CCN(c2ccccc2)CC1 | -3.9%
CNC1CCC(N(Cc2ccc(OC)c(-c3ccc(C#N)cc3)c2)C(=O)c2sc3ccccc3c2Cl)CC1 (stereo unspecified) | i
